Reference: the supplement of paper PMC12350171
Where a name gives a salt, the structure may show the parent alone. A number with no mark means an inactive call.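 Rule for the calls: active = AUC significantly below DMSO controls by Student t-fit with adjusted P under 0.01; inactive = not significantly reduced.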

tested on: Haemophilus parainfluenzae; assay: growth AUC normalised to DMSO control (fraction of control); higher = less growth inhibition, active = hit call of the paper; details: 20 µM
Summary of the method: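 Pathogens were passaged twice under anaerobic conditions, then inoculated into pre-reduced mGAM plates at a starting OD578 of 0.01, with compound at 20 μM and 1% DMSO, and sealed with breathable membranes. For Haemophilus parainfluenzae, the medium was supplemented with hemin and NAD. OD578 was read every hour for 24 h in three biological replicates. Growth-curve AUC was calculated by the trapezoidal rule up to the exponential-to-stationary transition and normalised to DMSO controls on the same plate.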

| SMILES | growth AUC normalised to DMSO control |
| --- | --- |
| O=P(O)(O)C(Cl)(Cl)P(=O)(O)O [Clodronate disodium] | 0.965 |
| Cc1cnc(C(=O)O)c[n+]1[O-] [Acipimox] | 0.94 |
| CNCCC=C1c2ccccc2C=Cc2ccccc21 [Norcyclobenzaprine] | 0.91 |
| CN1CCC(OC(c2ccccc2)c2ccccc2)CC1 [Diphenylpyraline hydrochloride] | 0.996 |
| C#C[C@]1(O)CC[C@H]2[C@@H]3CCc4cc(OC)ccc4[C@H]3CC[C@@]21C [Mestranol] | 1.02 |
| Cn1c(=O)c2c(ncn2CC2OCCO2)n(C)c1=O [Doxofylline] | 1.02 |
| CC(=O)N[C@@H](CS)C(=O)O [Acetylcysteine] | 1.07 |
| Nc1c2c(nc3ccccc13)CCCC2 [Tacrine hydrochloride] | 1.01 |
| COC(=O)C1=C(C#N)NC(C)=C(C(=O)OC(C)C)C1c1cccc([N+](=O)[O-])c1 (centres undefined) [Nilvadipine] | 0.985 |
| CCC(=O)[C@@]1(C)[C@H](C)C[C@H]2[C@@H]3CCC4=CC(=O)C=C[C@]4(C)[C@H]3[C@@H](O)C[C@@]21C [Rimexolone] | 0.998 |
| Oc1ccc(OCc2ccccc2)cc1 [Monobenzone] | 0.902 |
| Cc1nc2n(c(=O)c1CCN1CCC(c3noc4cc(F)ccc34)CC1)CCCC2 [Risperidone] | 1 |
| C[C@H]1O[C@@H](O[C@H]2[C@@H](O)C[C@H](O[C@H]3[C@@H](O)C[C@H](O[C@H]4CC[C@@]5(C)[C@H](CC[C@@H]6[C@@H]5C[C@@H](O)[C@]5(C)[C@@H](C7=CC(=O)OC7)CC[C@]65O)C4)O[C@@H]3C)O[C@@H]2C)C[C@H](O)[C@@H]1O [Digoxin] | 0.979 |
| COc1ccc2c(c1)c(CC(=O)O)c(C)n2C(=O)c1ccc(Cl)cc1 [Indomethacin] | 0.975 |
| CCCCC1(COC(=O)CCC(=O)O)C(=O)N(c2ccccc2)N(c2ccccc2)C1=O [Suxibuzone] | 0.995 |
| O=C(O)c1cn(-c2ccc(F)cc2)c2cc(N3CCNCC3)c(F)cc2c1=O [Sarafloxacin] | 0.0521 (active) |
| CC1=C(C(=O)O)N2C(=O)[C@@H](NC(=O)[C@H](N)c3ccc(O)cc3)[C@H]2SC1 [Cefadroxil] | 0.949 |
| CNC(=C[N+](=O)[O-])NCCSCc1ccc(CN(C)C)o1 [Ranitidine hydrochloride] | 0.992 |
| CCCCOc1cc(C(=O)NCCN(CC)CC)c2ccccc2n1 [Dibucaine] | 0.849 |
| COc1c2occc2c(OC)c2c(=O)cc(C)oc12 [Khellin] | 0.993 |
| Cc1cnc(NC(=O)C2=C(O)c3ccccc3S(=O)(=O)N2C)s1 [Meloxicam] | 0.968 |
| COc1ccc(-c2cc(=S)ss2)cc1 [Anethole-trithione] | 1.05 |
| C[C@@H]1C[C@H]2[C@@H]3C[C@H](F)C4=CC(=O)C=C[C@]4(C)[C@@]3(Cl)[C@@H](O)C[C@]2(C)[C@H]1C(=O)COC(=O)C(C)(C)C [Clocortolone pivalate] | 1.73 |
| CO/N=C(\C(=O)N[C@@H]1C(=O)N2C(C(=O)O)=C(COC(N)=O)CS[C@H]12)c1ccco1 [Cefuroxime sodium salt] | 0.0255 (active) |
| CCn1cc(C(=O)O)c(=O)c2ccc(C)nc21 [Nalidixic acid sodium salt] | 0.813 (active) |
| OC(Cn1cncn1)(Cn1cncn1)c1ccc(F)cc1F [Fluconazole] | 1.07 |
| CCN(CC)CCOC(=O)C(Cc1cccc2ccccc12)CC1CCCO1 (centres undefined) [Nafronyl oxalate] | 1.28 |
| O=C(c1ccc(OCCN2CCCCC2)cc1)c1c(-c2ccc(O)cc2)sc2cc(O)ccc12 [Raloxifene hydrochloride] | 0.974 |
| NC(=O)c1ncn([C@@H]2O[C@H](CO)[C@@H](O)[C@H]2O)n1 [Ribavirin] | 1 |
